# From PubChem BioAssay (EPA / NIEHS)
# “And” between values parts separate entries of the source, which are not always exact repeats. Equal entries are not always repeated. Records with an inconclusive call do not appear. The source made the active and inactive calls. How the source made its calls, unless noted: active means hit-call score of the fitted dose curve at least 0.9, where 1 is the maximum; inactive means score below 0.9.
# Assays:
# [1] = BSK_4H_Eotaxin3: BioMAP Diversity Plus: 4H Assay for Eotaxin 3 Biomarker Activity (AID 2283000); conditions: primary human endothelial cells (HUVEC); actives raise or lower the signal;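 on outcome: CCL26 protein level quantified by ELISA in parallel with SRB cytotoxicity check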
# Summary of the method: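 Readout is Eotaxin-3 (CCL26) level by ELISA in primary human umbilical vein endothelial cells harvested 24 h after chemical exposure; activity fitted in both directions against DMSO control.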
# [2] = biological target: human Peroxisome Proliferator-activated Receptor alpha (PPARa), PPARA (gene 5465) (UniProt Q07869); assay: ATG_PPARa_TRANS: Attagene TRANS-FACTORIAL HepG2 Assay for human Peroxisome Proliferator-activated Receptor alpha (PPARa) (AID 2283001; active means hit-call score of the fitted dose curve at least 0.9, where 1 is the maximum;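 on AC50: potency for gain of reporter signal over DMSO so agonist or activator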)
# Summary of the method: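 Gain-of-signal endpoint: reporter mRNA induction relative to DMSO, detected by fluorescent RT-PCR and capillary electrophoresis. HepG2 cells transiently carried GAL4-UAS-driven reporter units plus NR-Gal4 fusion; exposure lasted 24 h.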
# [3] = read-out: Intercellular Adhesion Molecule 1 (ICAM1), ICAM1 (gene 3383); assay: BSK_3C_ICAM1: BioMAP Diversity Plus: 3C Assay for Intercellular Adhesion Molecule 1 (ICAM1) Biomarker Activity (AID 2283003); conditions: primary human endothelial cells (HUVEC); actives raise or lower the signal
# Summary of the method: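 HUVEC primary cells stimulated under 3C conditions; ICAM1 measured by ELISA 24 h after compound dosing. Curves fitted bidirectionally against the DMSO baseline. Overt cytotoxicity checked by SRB staining of parallel cultures.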
# [4] = BSK_3C_Proliferation: Cell Proliferation Assessment in the BioMAP Diversity Plus: 3C Assay (AID 2283006); conditions: primary human endothelial cells (HUVEC);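 on AC50: potency may reflect either rise or fall in cell number versus DMSO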
# Summary of the method: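 Subconfluent HUVEC (3C system) cultured with chemical; relative cell number read at 48 h by sulforhodamine B total-protein staining (0.1% SRB after 10% TCA fixation, 560 nm). Bidirectional fit relative to DMSO.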
# [5] = biological target: Peroxisome proliferator-activated receptor gamma (Homo sapiens) (UniProt P37231); assay: ATG_PPARg_TRANS: Attagene TRANS-FACTORIAL HepG2 Assay for human Peroxisome Proliferator-activated Receptor-gamma (PPARg) (AID 2283007; active means hit-call score of the fitted dose curve at least 0.9, where 1 is the maximum)
# Summary of the method: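 After 24 h of chemical exposure, transfected HepG2 cells carrying PPARγ-Gal4 chimera reporter constructs are lysed for RNA. Reporter transcripts are measured by RT-PCR and capillary electrophoresis with fluorescent labelling, and gain of signal is fitted versus DMSO.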
# [6] = biological target: human Retinoic Acid Receptor gamma (RARg), RARG (gene 5916) (UniProt P13631); assay: ATG_RARg_TRANS: Attagene TRANS-FACTORIAL HepG2 Assay for human Retinoic Acid Receptor gamma (RARg) (AID 2283009; active means hit-call score of the fitted dose curve at least 0.9, where 1 is the maximum)
# Summary of the method: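 HepG2 transiently transfected with GAL4-UAS reporter units and chimeric NR-Gal4 constructs; 24 h compound exposure. Reporter mRNA quantified by RT-PCR, FAM labeling, HpaI digestion and capillary electrophoresis; gain-of-signal versus DMSO.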
# [7] = biological target: Retinoic acid receptor RXR-alpha (Homo sapiens) (UniProt P19793); assay: ATG_RXRa_TRANS: Attagene TRANS-FACTORIAL HepG2 Assay for human Retinoid X Receptor alpha (RXRa) (AID 2283012; active means hit-call score of the fitted dose curve at least 0.9, where 1 is the maximum)
# Summary of the method: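 HepG2 cells transiently transfected with GAL4-UAS reporter units and chimeric RXRa-Gal4 protein, treated 24 h. Reporter mRNA measured by RT-PCR, fluorescent labelling, HpaI digestion and capillary electrophoresis. Induction fitted against DMSO.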
# [8] = biological target: human Retinoid X Receptor beta (RXRb), RXRB (gene 6257) (UniProt P28702); assay: ATG_RXRb_TRANS: Attagene TRANS-FACTORIAL HepG2 Assay for human Retinoid X Receptor beta (RXRb) (AID 2283013; active means hit-call score of the fitted dose curve at least 0.9, where 1 is the maximum)
# Summary of the method: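 HepG2 cells were transiently transfected with multiplexed GAL4-UAS reporters and a chimeric RXRb-Gal4 construct, then exposed for 24 h. Reporter mRNA was quantified by RT-PCR, FAM labeling, HpaI digestion and capillary electrophoresis; gain of signal was scored against DMSO.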
# [9] = read-out: E-selectin (Homo sapiens) (UniProt P16581); assay: BSK_3C_Eselectin: BioMAP Diversity Plus: 3C Assay for Eselectin Biomarker Activity (AID 2283015); conditions: primary human endothelial cells (HUVEC); actives raise or lower the signal;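 on outcome: cell surface E-selectin protein quantified by ELISA 24 h after dosing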
# Summary of the method: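 HUVEC, 3C stimulation; compound exposure 24 h; E-selectin by ELISA; gain- or loss-of-signal fitted bidirectionally vs DMSO baseline.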
# [10] = read-out: Interleukin-1 alpha (IL1a), IL1A (gene 3552); assay: BSK_BE3C_IL1a: BioMAP Diversity Plus: BE3C Assay for Interleukin-1 alpha (IL1a) Biomarker Activity (AID 2283016); conditions: primary human bronchial epithelial cells; actives raise or lower the signal
# Summary of the method: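 Human primary bronchial epithelial cells, 24 h chemical exposure; IL-1a quantified by ELISA, fitted bidirectionally against DMSO. Cytotoxicity assessed in parallel by SRB total-protein staining at the time of measurement.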
# [11] = read-out: Monocyte Chemoattractant Protein-1 (MCP1), CCL2 (gene 6347); assay: BSK_3C_MCP1: BioMAP Diversity Plus: 3C Assay for Monocyte Chemoattractant Protein-1 (MCP1) Biomarker Activity (AID 2283017); conditions: primary human endothelial cells (HUVEC); actives raise or lower the signal
# Summary of the method: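 HUVEC, 3C system; 24 h chemical exposure; MCP-1 by ELISA; bidirectional curve fit vs DMSO baseline.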
# [12] = read-out: Monocyte Chemoattractant Protein-1 (MCP1), CCL2 (gene 6347); assay: BSK_4H_MCP1: BioMAP Diversity Plus: 4H Assay for Monocyte Chemoattractant Protein-1 (MCP1) Biomarker Activity (AID 2283018); conditions: primary human endothelial cells (HUVEC); actives raise or lower the signal
# Summary of the method: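 Human umbilical vein endothelial cells (4H system) exposed to chemicals for 24 h in 96-well format. MCP-1 measured by ELISA; bidirectional fitting against DMSO, with SRB total-protein staining in parallel cultures for cytotoxicity.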
# [13] = read-out: Human Leukocyte Antigen - DR isotype (HLADR), HLA-DRA (gene 3122); assay: BSK_3C_HLADR: BioMAP Diversity Plus: 3C Assay for Human Leukocyte Antigen - DR isotype (HLADR) Biomarker Activity (AID 2283019); conditions: primary human endothelial cells (HUVEC); actives raise or lower the signal;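 on outcome: ELISA of cell-surface HLA-DR on HUVEC 24 h after dosing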
# Summary of the method: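 HUVEC, 3C stimulation, 24 h post-dose; HLA-DR by ELISA; bidirectional curve fit vs DMSO baseline; gain or loss of signal scored.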
# [14] = biological target: human Peroxisome Proliferator-activated Receptor delta (PPARd), PPARD (gene 5467) (UniProt Q03181); assay: ATG_PPARd_TRANS: Attagene TRANS-FACTORIAL HepG2 Assay for human Peroxisome Proliferator-activated Receptor delta (PPARd) (AID 2283002; active means hit-call score of the fitted dose curve at least 0.9, where 1 is the maximum)
# Summary of the method: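 Multiplexed trans-activation format: HepG2 liver cells expressing exogenous NR-Gal4 chimeras and GAL4-UAS reporters were exposed for 24 h. Reporter mRNA was detected by RT-PCR with capillary electrophoresis fluorescence; activity fitted as gain of signal relative to DMSO.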
# [15] = biological target: Nuclear receptor subfamily 1 group I member 2 (Homo sapiens) (UniProt O75469); assay: ATG_PXR_TRANS: Attagene TRANS-FACTORIAL HepG2 Assay for human Pregnane X Receptor (PXR) (AID 2283008; active means hit-call score of the fitted dose curve at least 0.9, where 1 is the maximum)
# Summary of the method: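 Read-out is fluorescence of labelled reporter cDNA fragments separated by capillary electrophoresis after RT-PCR and HpaI digestion. Source: HepG2 cells carrying PXR-GAL4/UAS reporter constructs, treated 24 h; activity fitted upward relative to DMSO.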
# [16] = biological target: human RAR-related Orphan Receptor beta (RORb), RORB (gene 6096) (UniProt Q92753); assay: ATG_RORb_TRANS: Attagene TRANS-FACTORIAL HepG2 Assay for human RAR-related Orphan Receptor beta (RORb) (AID 2283010; active means hit-call score of the fitted dose curve at least 0.9, where 1 is the maximum)
# Summary of the method: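 HepG2 cells transiently transfected with GAL4-UAS reporter units expressing chimeric NR-Gal4 protein; reporter mRNA measured 24 h after dosing by RT-PCR, 6-FAM labelling and capillary electrophoresis. Gain-of-signal fitted relative to DMSO baseline.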
# [17] = biological target: human Thyroid Receptor alpha (THRa1), THRA (gene 7067) (UniProt P10827); assay: ATG_THRa1_TRANS: Attagene TRANS-FACTORIAL HepG2 Assay for human Thyroid Receptor alpha (THRa1) (AID 2283014; active means hit-call score of the fitted dose curve at least 0.9, where 1 is the maximum)
# Summary of the method: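 Transient HepG2 transfection, NR-Gal4 chimera driving GAL4-UAS reporters; 24 h compound exposure; total RNA, oligo(dT) RT, PCR, fluorescent primer extension, capillary electrophoresis. Upward direction vs DMSO control.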
# [18] = biological target: human RAR-related Orphan Receptor gamma (RORg), RORC (gene 6097) (UniProt P51449); assay: ATG_RORg_TRANS: Attagene TRANS-FACTORIAL HepG2 Assay for human RAR-related Orphan Receptor gamma (RORg) (AID 2283011; active means hit-call score of the fitted dose curve at least 0.9, where 1 is the maximum)
# Summary of the method: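 Transient MRTU transfection of HepG2 (TRANS format, exogenous NR-Gal4 chimera). 24 h dosing. Total RNA → oligo(dT) RT → PCR → 6-FAM labelling → HpaI cut → CE. Gain vs DMSO.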
# Sequence of Retinoic acid receptor RXR-alpha (Homo sapiens) (P19793 whole entry, looked up, the tested form may be a part): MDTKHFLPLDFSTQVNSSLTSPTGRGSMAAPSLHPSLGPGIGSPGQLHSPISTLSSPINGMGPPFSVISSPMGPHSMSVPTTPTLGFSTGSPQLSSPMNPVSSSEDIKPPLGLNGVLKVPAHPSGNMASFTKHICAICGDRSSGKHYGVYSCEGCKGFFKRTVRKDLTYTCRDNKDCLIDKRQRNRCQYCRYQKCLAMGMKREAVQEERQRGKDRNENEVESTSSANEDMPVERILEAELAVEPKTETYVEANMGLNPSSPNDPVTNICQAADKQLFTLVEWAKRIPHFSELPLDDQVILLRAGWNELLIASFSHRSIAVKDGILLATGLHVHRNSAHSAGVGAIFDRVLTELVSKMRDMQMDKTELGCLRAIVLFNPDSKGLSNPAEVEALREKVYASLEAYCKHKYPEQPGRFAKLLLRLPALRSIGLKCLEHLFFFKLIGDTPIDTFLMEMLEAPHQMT
# Sequence of human RAR-related Orphan Receptor beta (RORb), RORB (gene 6096) (Q92753 whole entry, looked up, the tested form may be a part): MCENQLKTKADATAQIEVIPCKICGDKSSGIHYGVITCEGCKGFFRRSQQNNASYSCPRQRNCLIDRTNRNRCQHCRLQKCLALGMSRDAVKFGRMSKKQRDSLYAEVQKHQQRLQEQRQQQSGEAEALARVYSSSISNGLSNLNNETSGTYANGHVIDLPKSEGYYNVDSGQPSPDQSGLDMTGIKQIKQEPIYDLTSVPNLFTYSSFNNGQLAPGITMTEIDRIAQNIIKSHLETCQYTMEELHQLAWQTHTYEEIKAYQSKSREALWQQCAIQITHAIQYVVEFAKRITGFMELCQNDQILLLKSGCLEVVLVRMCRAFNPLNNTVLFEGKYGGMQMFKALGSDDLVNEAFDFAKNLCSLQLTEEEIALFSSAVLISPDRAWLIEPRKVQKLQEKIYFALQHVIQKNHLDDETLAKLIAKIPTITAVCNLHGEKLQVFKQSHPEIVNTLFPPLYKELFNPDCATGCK
# Sequence of Peroxisome proliferator-activated receptor gamma (Homo sapiens) (P37231 whole entry, looked up, the tested form may be a part): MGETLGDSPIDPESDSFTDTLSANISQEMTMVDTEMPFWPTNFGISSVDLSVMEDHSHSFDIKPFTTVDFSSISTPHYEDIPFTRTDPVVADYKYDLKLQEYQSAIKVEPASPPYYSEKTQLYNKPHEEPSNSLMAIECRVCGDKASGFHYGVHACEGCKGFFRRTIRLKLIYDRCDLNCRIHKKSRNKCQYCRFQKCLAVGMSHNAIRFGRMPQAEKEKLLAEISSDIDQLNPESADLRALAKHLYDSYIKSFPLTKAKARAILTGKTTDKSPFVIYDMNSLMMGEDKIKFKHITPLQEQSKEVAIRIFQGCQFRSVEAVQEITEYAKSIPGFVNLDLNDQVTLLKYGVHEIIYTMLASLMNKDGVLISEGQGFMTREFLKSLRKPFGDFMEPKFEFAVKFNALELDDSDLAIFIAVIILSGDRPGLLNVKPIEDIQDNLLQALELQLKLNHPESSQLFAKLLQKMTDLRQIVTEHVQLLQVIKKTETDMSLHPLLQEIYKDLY
# Sequence of human Peroxisome Proliferator-activated Receptor alpha (PPARa), PPARA (gene 5465) (Q07869 whole entry, looked up, the tested form may be a part): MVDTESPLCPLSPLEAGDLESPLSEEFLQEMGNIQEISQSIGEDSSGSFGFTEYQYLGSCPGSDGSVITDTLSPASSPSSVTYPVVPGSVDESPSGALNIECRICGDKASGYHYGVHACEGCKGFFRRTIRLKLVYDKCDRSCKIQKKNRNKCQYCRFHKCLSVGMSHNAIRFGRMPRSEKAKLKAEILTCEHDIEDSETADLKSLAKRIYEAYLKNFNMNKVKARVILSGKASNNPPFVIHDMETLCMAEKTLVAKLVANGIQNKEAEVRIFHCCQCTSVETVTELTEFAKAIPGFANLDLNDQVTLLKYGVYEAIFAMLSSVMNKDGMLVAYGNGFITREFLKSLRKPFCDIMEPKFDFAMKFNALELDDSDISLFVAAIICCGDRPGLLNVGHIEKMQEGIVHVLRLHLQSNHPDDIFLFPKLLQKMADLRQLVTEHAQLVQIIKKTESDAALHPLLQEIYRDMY
# Sequence of human Retinoid X Receptor beta (RXRb), RXRB (gene 6257) (P28702 whole entry, looked up, the tested form may be a part): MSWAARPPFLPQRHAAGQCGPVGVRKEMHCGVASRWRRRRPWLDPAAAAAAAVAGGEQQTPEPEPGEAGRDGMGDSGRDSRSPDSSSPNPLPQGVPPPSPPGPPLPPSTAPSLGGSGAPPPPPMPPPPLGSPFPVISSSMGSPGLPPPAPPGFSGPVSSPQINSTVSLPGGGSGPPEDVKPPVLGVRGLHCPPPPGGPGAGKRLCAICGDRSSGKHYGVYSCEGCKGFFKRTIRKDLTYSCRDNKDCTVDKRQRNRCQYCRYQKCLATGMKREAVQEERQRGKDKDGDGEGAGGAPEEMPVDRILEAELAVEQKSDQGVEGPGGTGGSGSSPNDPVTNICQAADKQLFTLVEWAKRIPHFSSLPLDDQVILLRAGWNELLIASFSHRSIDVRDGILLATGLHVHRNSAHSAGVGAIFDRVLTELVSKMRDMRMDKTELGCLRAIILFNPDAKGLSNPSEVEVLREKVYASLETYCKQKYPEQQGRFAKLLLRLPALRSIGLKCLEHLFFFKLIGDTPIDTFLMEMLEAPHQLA
# Sequence of human Thyroid Receptor alpha (THRa1), THRA (gene 7067) (P10827 whole entry, looked up, the tested form may be a part): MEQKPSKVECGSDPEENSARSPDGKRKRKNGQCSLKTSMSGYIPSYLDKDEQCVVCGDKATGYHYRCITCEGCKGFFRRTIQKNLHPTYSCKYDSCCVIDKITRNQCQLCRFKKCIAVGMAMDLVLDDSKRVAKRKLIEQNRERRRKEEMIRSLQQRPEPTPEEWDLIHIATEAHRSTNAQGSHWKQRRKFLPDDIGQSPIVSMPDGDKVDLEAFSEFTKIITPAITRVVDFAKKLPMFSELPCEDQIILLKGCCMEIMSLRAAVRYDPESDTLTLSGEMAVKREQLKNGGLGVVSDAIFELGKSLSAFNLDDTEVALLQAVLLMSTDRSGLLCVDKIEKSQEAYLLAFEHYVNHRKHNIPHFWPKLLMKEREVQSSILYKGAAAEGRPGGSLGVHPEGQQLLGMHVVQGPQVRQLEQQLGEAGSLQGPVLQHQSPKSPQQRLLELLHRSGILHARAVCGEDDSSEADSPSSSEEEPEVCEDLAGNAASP
# Sequence of E-selectin (Homo sapiens) (P16581 whole entry, looked up): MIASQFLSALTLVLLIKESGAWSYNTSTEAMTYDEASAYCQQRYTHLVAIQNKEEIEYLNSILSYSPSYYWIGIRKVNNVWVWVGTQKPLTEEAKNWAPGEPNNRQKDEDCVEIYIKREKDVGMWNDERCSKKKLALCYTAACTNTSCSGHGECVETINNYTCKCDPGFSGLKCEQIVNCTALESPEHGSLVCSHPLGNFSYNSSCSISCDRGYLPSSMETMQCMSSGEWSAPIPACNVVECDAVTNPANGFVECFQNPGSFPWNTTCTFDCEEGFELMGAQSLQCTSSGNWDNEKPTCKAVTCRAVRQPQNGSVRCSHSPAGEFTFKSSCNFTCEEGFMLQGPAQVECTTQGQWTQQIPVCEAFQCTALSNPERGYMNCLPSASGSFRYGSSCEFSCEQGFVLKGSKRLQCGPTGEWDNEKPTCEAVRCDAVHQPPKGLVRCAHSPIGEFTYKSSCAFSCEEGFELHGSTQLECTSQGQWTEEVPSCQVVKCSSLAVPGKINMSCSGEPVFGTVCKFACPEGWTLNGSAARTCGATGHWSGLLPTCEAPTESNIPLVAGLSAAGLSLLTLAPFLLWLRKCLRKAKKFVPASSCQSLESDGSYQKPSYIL
# Sequence of human Peroxisome Proliferator-activated Receptor delta (PPARd), PPARD (gene 5467) (Q03181 whole entry, looked up, the tested form may be a part): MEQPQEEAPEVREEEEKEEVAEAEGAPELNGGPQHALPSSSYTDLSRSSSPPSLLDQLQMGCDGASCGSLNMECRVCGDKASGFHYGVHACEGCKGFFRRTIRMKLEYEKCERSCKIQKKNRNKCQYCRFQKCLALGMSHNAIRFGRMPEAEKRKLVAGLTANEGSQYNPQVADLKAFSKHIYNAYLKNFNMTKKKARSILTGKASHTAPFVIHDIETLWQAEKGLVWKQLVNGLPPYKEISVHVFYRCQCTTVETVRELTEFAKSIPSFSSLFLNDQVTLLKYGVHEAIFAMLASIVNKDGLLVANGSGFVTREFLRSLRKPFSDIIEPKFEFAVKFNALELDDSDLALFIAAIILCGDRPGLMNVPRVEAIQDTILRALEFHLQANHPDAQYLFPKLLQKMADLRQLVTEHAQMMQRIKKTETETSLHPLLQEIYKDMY
# Sequence of Nuclear receptor subfamily 1 group I member 2 (Homo sapiens) (O75469 whole entry, looked up, the tested form may be a part): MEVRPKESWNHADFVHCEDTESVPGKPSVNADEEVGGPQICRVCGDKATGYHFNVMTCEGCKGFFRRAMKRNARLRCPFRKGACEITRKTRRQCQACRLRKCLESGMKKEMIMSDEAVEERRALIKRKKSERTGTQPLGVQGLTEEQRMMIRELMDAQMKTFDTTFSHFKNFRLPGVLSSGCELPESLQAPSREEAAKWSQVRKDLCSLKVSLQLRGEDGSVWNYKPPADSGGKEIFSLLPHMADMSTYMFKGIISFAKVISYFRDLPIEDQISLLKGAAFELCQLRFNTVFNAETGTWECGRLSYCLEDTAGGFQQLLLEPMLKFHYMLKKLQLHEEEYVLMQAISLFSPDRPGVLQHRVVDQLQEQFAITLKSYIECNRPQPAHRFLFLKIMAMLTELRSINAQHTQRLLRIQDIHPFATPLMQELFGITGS
# Sequence of human RAR-related Orphan Receptor gamma (RORg), RORC (gene 6097) (P51449 whole entry, looked up, the tested form may be a part): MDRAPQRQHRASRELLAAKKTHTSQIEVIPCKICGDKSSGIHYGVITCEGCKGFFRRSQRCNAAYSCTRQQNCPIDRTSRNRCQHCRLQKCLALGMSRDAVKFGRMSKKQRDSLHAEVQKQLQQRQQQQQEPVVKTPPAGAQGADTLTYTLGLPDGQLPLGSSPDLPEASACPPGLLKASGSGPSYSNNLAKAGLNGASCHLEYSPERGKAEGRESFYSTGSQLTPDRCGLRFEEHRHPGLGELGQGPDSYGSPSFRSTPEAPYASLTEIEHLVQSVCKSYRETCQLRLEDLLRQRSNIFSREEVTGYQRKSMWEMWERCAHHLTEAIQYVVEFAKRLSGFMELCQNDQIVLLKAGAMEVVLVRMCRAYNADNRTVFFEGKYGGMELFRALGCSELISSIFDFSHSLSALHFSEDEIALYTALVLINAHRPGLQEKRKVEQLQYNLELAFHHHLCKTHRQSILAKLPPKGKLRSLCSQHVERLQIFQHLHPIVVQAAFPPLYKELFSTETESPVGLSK
smiles,measurement,setting,value
CCCCCCCCCC(=O)OCC,AC50,[1],34300 nM (active)
same,AC50,[2],64900 nM (active)
same,AC50,[3],35100 nM (active)
same,AC50,[4],20 µM (active)
same,AC50,[5],84800 nM (active)
same,outcome,[6],inactive
same,outcome,[7],inactive
same,AC50,[8],100000 nM (active)
same,AC50,[9],15200 nM (active)
same,AC50,[10],20 µM (active)
same,AC50,[11],32000 nM (active)
same,AC50,[12],29700 nM (active)
same,AC50,[13],14400 nM (active)
O=S1(=O)CC(Cl)(Cl)C(Cl)(Cl)C1,AC50,[1],408 nM (active)
same,outcome,[2],inactive
same,outcome,[14],inactive
same,AC50,[3],1020 nM (active)
same,AC50,[4],0.191 µM (active)
same,outcome,[5],inactive
same,outcome,[15],inactive
same,outcome,[16],inactive
same,outcome,[7],inactive
same,outcome,[8],inactive
same,outcome,[17],inactive
same,AC50,[9],611 nM (active)
same,AC50,[10],1.33 µM (active)
same,AC50,[11],961 nM (active)
same,AC50,[12],537 nM (active)
same,AC50,[13],327 nM (active)
CCCCN(CCO)CCO,outcome,[1],inactive
same,outcome,[2],inactive
same,outcome,[3],inactive
same,outcome,[4],inactive
same,outcome,[5],inactive
same,outcome,[16],inactive
same,outcome,[7],inactive
same,outcome,[17],inactive
same,outcome,[9],inactive
same,outcome,[10],inactive
same,outcome,[11],inactive
same,outcome,[12],inactive
same,outcome,[13],inactive
C=CC(=O)OCC(CO)(COC(=O)C=C)COC(=O)C=C,AC50,[1],410 nM (active)
same,outcome,[2],inactive
same,outcome,[14],inactive
same,AC50,[3],574 nM (active)
same,AC50,[4],0.131 µM (active)
same,outcome,[5],inactive
same,outcome,[8],inactive
same,outcome,[17],inactive
same,AC50,[9],269 nM (active)
same,AC50,[10],0.898 µM (active)
same,AC50,[11],185 nM (active)
same,AC50,[12],333 nM (active)
same,AC50,[13],135 nM (active)
O=C1OC2(c3ccc(O)cc3Oc3cc(O)ccc32)c2ccccc21,outcome,[1],inactive
same,outcome,[2],inactive
same,outcome,[3],inactive
same,AC50,[4],20 µM (active)
same,outcome,[5],inactive
same,AC50,[15],896 nM (active)
same,outcome,[16],inactive
same,outcome,[18],inactive
same,outcome,[7],inactive
same,outcome,[17],inactive
same,outcome,[9],inactive
same,outcome,[10],inactive
same,outcome,[11],inactive
same,outcome,[12],inactive
same,AC50,[13],20000 nM (active)
O=C(O)C(F)(F)OC(F)(F)C(F)(F)OC(F)(F)C(F)(F)C(F)(F)C(F)(F)F,outcome,[1],inactive
same,outcome,[3],inactive
same,AC50,[4],54.5 µM (active) and 48.8 µM (active)
same,outcome,[9],inactive
same,AC50,[10],50.4 µM (active) and 55.2 µM (active)
same,outcome,[11],inactive
same,outcome,[12],inactive
same,outcome,[13],inactive
